Compound activity: PubChem BioAssay, several laboratories
SUMO1-SIM PPI – modulators of human SUMO1-mediated protein-protein interactions; P63165; SUMO1 binding to a labelled peptide, TR-FRET, 1 h; inhibition, % at 20 µM; 360,000 tested, 0.33% active; AID 602429; in the data active means inhibition above about 37%
ATG4B inh – inhibitors of human ATG4B cysteine protease. inhibition, % at 8.33 µM. ATG4B cleavage of LC3-PLA2, NBD-HPC fluorescence, 1 h. AID 504462. 340,000 tested, 0.51% active. Q9Y4P1; in the data active means inhibition above about 40%
Target sequence (Q9Y4P1 whole entry, looked up): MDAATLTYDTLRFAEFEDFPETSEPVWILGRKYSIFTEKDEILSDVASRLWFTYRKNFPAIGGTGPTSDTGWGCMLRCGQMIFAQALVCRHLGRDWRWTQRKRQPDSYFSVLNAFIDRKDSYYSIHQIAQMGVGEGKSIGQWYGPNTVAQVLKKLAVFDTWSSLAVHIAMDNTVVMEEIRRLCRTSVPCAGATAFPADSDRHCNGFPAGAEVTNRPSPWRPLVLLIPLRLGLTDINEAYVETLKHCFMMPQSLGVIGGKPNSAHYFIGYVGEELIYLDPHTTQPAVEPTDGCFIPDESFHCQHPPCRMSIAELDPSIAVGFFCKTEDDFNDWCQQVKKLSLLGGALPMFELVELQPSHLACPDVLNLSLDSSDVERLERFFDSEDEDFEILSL
Neddylation inh – inhibitors of human cullin neddylation; P61081+Q13564; TR-FRET cullin neddylation, biochemical; inhibition, % at 25 µM; 360,000 tested, 0.58% active; AID 651699; in the data active means inhibition above about 36%
Rin1 Abl inh – inhibitors of human Rin1-Abl protein interaction; TR-FRET Rin1/Abl binding, biochemical; inhibition, % at 7.35 µM; 360,000 tested, 0.4% active; in the data active means inhibition above about 5%, passing the limit was not always enough
Rin1-Abl confirm – Rin1-Abl interaction inhibition confirmation. shares compounds with Rin1 Abl inh. TR-FRET Rin1-Abl binding, purified proteins. inhibition, % at 7.35 µM. 1,300 tested, 49% active
GFP quench – quenches GFP fluorescence, counter-screen for Rin1-Abl inhibitors; shares compounds with Rin1 Abl inh; inhibitors/quenchers counterscreen; inhibition, % at 6.75 µM; 1,300 tested, 8.5% active; AID 602125;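 further: ABL1-eGFP fusion protein alone without its partner RIN1-SBP; 0% = protein with vehicle and 100% = wells lacking protein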
GFP quench DR – quenches GFP in dose response, Rin1-Abl counter-screen. shares compounds with Rin1 Abl inh. GFP fluorescence interference/quenching counterscreen. IC50, µM. 230 tested, under 10 active. AID 602182; call rule not given here;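 further: ABL1-eGFP fusion protein alone without its RIN1 binding partner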
An asterisk follows results filed as active; nt = not tested or not shown. This is a sample that favours compounds with a hit; in the whole collection about 1.7% have one here. Unless noted, no stated cut-off is given here; in the data, active means inhibition above about 6.5%; inactive means the rest.

SMILES	SUMO1-SIM PPI	ATG4B inh	Neddylation inh	Rin1 Abl inh	Rin1-Abl confirm	GFP quench	others
COc1cccc(C(O)c2ncc(-c3ccccc3)[nH]2)c1 (centres undefined)	1.1	nt	-10.0	1.0	nt	nt
COC(=O)c1cc(O)c(O)c(O)c1	5.9	-8.4	9.4	18.5*	16.6*	4.1
O=C(NN1C(=O)/C(=C/c2ccc(O)c(O)c2)SC1=S)c1ccccc1	4.8	8.8	-54.8	7.5*	6.6*	12.0*
CCNC(=O)C1CCCN(C(=O)c2cccc(C#N)c2)CC1 (centres undefined)	2.3	nt	2.2	-0.5	nt	nt
CCOC(=O)c1ccc(CNC(=O)C(Cc2c[nH]c3ccccc23)NC(C)=O)o1 (centres undefined)	1.8	8.5	-3.2	8.1*	2.3	-0.6
CCCNC(=O)c1cc(C2CCCN(S(=O)(=O)c3cccs3)C2)on1 (centres undefined)	3.1	nt	-8.1	-0.7	nt	nt
CCCCCCSc1ccc([C@@H]2[C@H]3C(=O)N(C)C(=O)[C@H]3[C@]3(C(=O)OC)CCCCN23)cc1	1.7	-4.5	-50.1	10.3*	-1.6	-0.8
CC(C)C[C@H]1CN(CCCC[C@H]2CNC(=O)C(=O)N2Cc2ccccc2)C(=O)C(=O)N1CC1CCCCC1	6.0	nt	0.2	nt	nt	nt
COc1ccc(CCNC(=O)CSc2nc3[nH]ncc3c(=O)n2-c2ccccc2Br)cc1OC	1.6	-7.5	-0.8	8.2*	8.6*	-3.6
CC(=O)C1=CCC(c2cccc(Cl)c2)N(S(=O)(=O)c2ccc(C)cc2)C1 (centres undefined)	7.1	nt	1.1	0.8	nt	nt
Cc1cc(C)nc(N(C#N)Cc2ccccc2)n1	-0.5	-5.6	-0.1	7.2*	-1.7	0.8
O=C(c1ccc2ccccc2c1)C1CCCN(C(=O)c2cccnc2)C1 (centres undefined)	-12.4	-5.6	8.9	6.9*	-4.9	0.1
Cc1[nH][nH]c(=O)c1C(c1ccc(-c2ccc(Cl)c(Cl)c2)o1)c1c(C)[nH][nH]c1=O	-4.9	16.6	1.4	12.8*	3.8	6.5
Cc1ccc(/C=N/Nc2nc(Cl)c(Cl)cc2Cl)s1	-0.9	-7.9	13.5	1.4	nt	nt
Cc1c(NC(=O)c2cccc(S(=O)(=O)N(C)c3ccccc3)c2)c(=O)n(-c2ccccc2)n1C	1.5	-7.8	-4.8	1.9	nt	nt
COc1ccc(C2c3c(nc[nH]c3=O)Oc3nc[nH]c(=O)c32)cc1	2.3	nt	11.1	50.4*	63.9*	-1.6	GFP quench DR=>67.5
Cc1ccc(N(CC(=O)NC(C)(C)C)C(=O)CCC(=O)Nc2ccccn2)cc1	-2.0	nt	4.7	-0.3	nt	nt
O=C1C=C(N2CCOCC2)c2cccc3cccc1c23	-34.0	nt	-53.1	16.2*	-15.0	1.2
Cc1cc(NC(=O)CSc2nnc(-c3ccc(Br)o3)n2Cc2ccccc2)no1	-3.4	-0.8	-1.7	-1.9	nt	nt
CN1OC(CC(=O)O)N(c2ccc(Cl)cc2)C1=O (centres undefined)	-1.8	-10.1	-1.4	4.6	nt	nt
CN(CC(=O)Nc1cccc(F)c1)C(=O)/C=C/c1ccc(S(=O)(=O)N2CCCCCC2)cc1	-15.2	-17.5	-11.1	3.0	nt	nt
CCCCn1c(SCC(=O)N2CCC(C)CC2)nc2cc(S(N)(=O)=O)ccc21	-2.0	-3.3	-3.2	1.3	nt	nt
Cc1cccn2c(=O)c3cc(C(=O)N4CC(C)CC(C)C4)sc3nc12 (centres undefined)	-27.5	-5.9	nt	-1.7	nt	nt
CCOC(=O)N1CCN(C(=O)CSc2nnc(Cc3cccn3C)n2CCc2ccccc2)CC1	-2.9	-12.8	-1.4	5.7*	-0.8	-0.6
O=C(NCCCN1CCCC1=O)C1CCN(S(=O)(=O)c2cccc(Cl)c2Cl)CC1	-6.2	3.7	12.0	-3.8	nt	nt
Cc1c(NC(=O)CSc2ncccn2)c(=O)n(-c2ccccc2)n1C	2.6	3.6	8.1	5.4*	2.1	-1.1
COc1ccc(CC(=O)OCC(=O)NC(=O)Nc2ccccc2F)cc1	5.9	2.6	-16.1	8.9*	0.0	-0.6
Cc1ccc(CC(=O)N2CCC(c3nc4c(nnn4Cc4ccccc4)c(=O)[nH]3)CC2)cc1	0.8	-5.8	-2.0	8.8*	7.1*	-1.1
CCCSc1nnc(CSc2nc(C)cc(C)n2)n1C	1.8	-8.6	-7.5	19.8*	14.8*	2.6
